Measured values published in PubChem BioAssay (Tox21).
Inconclusive results are not listed. The source made the active and inactive calls. Unless noted, calls follow the shape of the dose curve; as a rule, active = well fitted curve in the direction sought with a large enough effect in the repeat runs; inconclusive = weak or mixed curves; inactive = no such curve, though single readings can be large; an effect the other way counts as inactive or inconclusive.

How the values were obtained:
[1] = qHTS assay to identify small molecule agonists of the estrogen receptor alpha (ER-alpha) signaling pathway in the presence of an antagonist - cell viability counter screen (AID 1259386);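 also: cells exposed to compounds for 22 h at 37 °C before the viability read; nearly all actives have a fitted effect of over 30% in size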; also: potency is read from the fitted curve at half-maximal effect
Summary of the method: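 ICI-182,780 at 10.0nM final accompanies the compound titration (15 concentrations, 22hr, 37C) on VM7Luc4E2 cells. The CellTiter-Fluor fluorescence readout runs in the same wells as the luciferase assay.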

[2] = target: Progesterone receptor (Homo sapiens) (UniProt P06401); test: qHTS assay to identify small molecule antagonists of the progesterone receptor (PR) signaling pathway (AID 1346795; active = well fitted inhibition curve with a large enough effect in the signal ratio in the repeat runs, not every such curve was filed as active; the % refers to the signal ratio; also: potency is read from the fitted curve at half-maximal effect)
Summary of the method: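 Antagonist mode: compounds tested against 1 nM (final) promegestone stimulation in HEK293T cells expressing PR-UAS-bla reporter, 16 hr at 37C, 5% CO2; beta-lactamase activity detected via B/G FRET substrate after 2 hr at room temperature.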

[3] = qHTS assay to identify small molecule antagonists of the progesterone receptor (PR) signaling pathway - cell viability counter screen (AID 1346798); also: nearly all actives have a fitted effect of over 50% in size; also: potency is read from the fitted curve at half-maximal effect
Summary of the method: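 Counter screen for cytotoxicity: viability of PR-UAS-bla HEK293T cells was measured with CellTiter-Glo luminescence following 16 hr compound exposure in the presence of R5020.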

[4] = qHTS assay to identify small molecule agonists of the progesterone receptor (PR) signaling pathway - cell viability counter screen (AID 1346799; calls by dose curve; also: nearly all actives have a fitted effect of over 45% in size; also: potency is read from the fitted curve at half-maximal effect)
Summary of the method: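 Cells (PR-UAS-bla HEK293T) are plated at 3,000/well in 2% charcoal-stripped FBS medium, rested 6 hr, dosed and incubated 16 hr at 37C. CellTiter-Glo is then added and luminescence measured after 30 min at room temperature.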

[5] = qHTS assay to identify small molecule antagonists of the TGF-beta/Smad signaling pathway - cell viability counter screen (AID 1346824); also: nearly all actives have a fitted effect of over 50% in size; also: potency is read from the fitted curve at half-maximal effect
Summary of the method: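 SBE-bla HEK 293T cells were plated overnight at 37 C, then given compounds in DMSO plus TGF-beta1 (added as 0.25 ng/mL solution) for 5 hr. After the bla read, CellTiter-Glo was added to the same wells and luminescence read after 30 min at room temperature.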

[6] = qHTS assay to identify small molecule agonists of the TGF-beta/Smad signaling pathway - cell viability counter screen (AID 1346829); also: top concentration of the series differs between compounds; nearly all actives have a fitted effect of over 45% in size
Summary of the method: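 Same-well cytotoxicity: CellTiter-Glo added after the 2 hr room-temperature beta-lactamase substrate step, luminescence measured 30 min later; cells had 5 hr of compound at 37 C.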

[7] = target: Thyrotropin-releasing hormone receptor (Homo sapiens) (UniProt P34981); test: qHTS assay to identify small molecule antagonists of the thyrotropin-releasing hormone receptor (TRHR) signaling pathway (AID 1346877; active = well fitted inhibition curve with a large enough effect in the repeat runs, not every such curve was filed as active; also: series mostly up to about 51 µM)
Summary of the method: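 Screening used HEK293 cells engineered with TRHR, with a brief 5 min room-temperature compound exposure preceding addition of TRH to 1 nM. The read-out was kinetic calcium-dye fluorescence, concentration-response from 15 doses in triplicate.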

[8] = qHTS assay to identify small molecule agonists of the TGF-beta/Smad signaling pathway (AID 1346859; active = well fitted activation curve with a large enough effect in the signal ratio in the repeat runs, not every such curve was filed as active; the % refers to the signal ratio; also: potency is read from the fitted curve at half-maximal effect; as to activation: series mostly up to about 77 µM)
Summary of the method: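 Reporter line: HEK 293T with stably integrated SBE-controlled beta-lactamase. Compound exposure lasts 5 hr at 37 C and 5% CO2; substrate loading follows for 2 hr at room temperature, with emission read at 460 and 530 nm.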

[9] = target: Progesterone receptor (Homo sapiens) (UniProt P06401); test: qHTS assay to identify small molecule agonists of the progesterone receptor (PR) signaling pathway (AID 1346784; calls by dose curve; also: nearly all actives have a fitted effect of over 30% in size)
Summary of the method: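 Cells (PR-UAS-bla HEK 293T, GripTite) were plated in assay medium containing 2% charcoal-stripped FBS and incubated 6 hr. Test compounds in DMSO were added for 16 hr at 37C. FRET substrate was then loaded for 2 hr at room temperature before fluorescence reading.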

Measured: Potency

Chain of Progesterone receptor (Homo sapiens) (P06401 whole entry, looked up): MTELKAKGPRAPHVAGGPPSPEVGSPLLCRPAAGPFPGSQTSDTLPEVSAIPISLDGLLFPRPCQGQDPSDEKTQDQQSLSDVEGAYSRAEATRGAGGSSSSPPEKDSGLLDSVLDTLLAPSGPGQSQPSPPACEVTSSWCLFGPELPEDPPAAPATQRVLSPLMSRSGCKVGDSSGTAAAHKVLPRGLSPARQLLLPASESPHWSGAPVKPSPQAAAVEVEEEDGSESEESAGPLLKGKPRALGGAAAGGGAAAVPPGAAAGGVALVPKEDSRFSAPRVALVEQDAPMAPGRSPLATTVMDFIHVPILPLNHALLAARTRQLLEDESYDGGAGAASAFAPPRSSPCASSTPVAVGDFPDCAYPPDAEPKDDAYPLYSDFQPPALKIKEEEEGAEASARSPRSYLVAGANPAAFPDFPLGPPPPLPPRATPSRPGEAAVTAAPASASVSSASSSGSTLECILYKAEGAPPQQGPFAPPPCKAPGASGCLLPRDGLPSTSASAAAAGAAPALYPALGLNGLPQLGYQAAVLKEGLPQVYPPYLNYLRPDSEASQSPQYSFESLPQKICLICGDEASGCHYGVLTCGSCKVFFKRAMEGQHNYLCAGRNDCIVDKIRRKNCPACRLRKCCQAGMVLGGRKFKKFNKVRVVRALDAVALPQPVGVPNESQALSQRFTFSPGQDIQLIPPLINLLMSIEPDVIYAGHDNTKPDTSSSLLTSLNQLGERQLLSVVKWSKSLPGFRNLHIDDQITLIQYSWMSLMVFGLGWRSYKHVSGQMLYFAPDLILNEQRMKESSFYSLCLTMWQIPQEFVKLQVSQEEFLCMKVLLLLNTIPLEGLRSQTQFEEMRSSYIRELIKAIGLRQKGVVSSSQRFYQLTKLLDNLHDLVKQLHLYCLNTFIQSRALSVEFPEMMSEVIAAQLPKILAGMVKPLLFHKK
Chain of Thyrotropin-releasing hormone receptor (Homo sapiens) (P34981 whole entry, looked up): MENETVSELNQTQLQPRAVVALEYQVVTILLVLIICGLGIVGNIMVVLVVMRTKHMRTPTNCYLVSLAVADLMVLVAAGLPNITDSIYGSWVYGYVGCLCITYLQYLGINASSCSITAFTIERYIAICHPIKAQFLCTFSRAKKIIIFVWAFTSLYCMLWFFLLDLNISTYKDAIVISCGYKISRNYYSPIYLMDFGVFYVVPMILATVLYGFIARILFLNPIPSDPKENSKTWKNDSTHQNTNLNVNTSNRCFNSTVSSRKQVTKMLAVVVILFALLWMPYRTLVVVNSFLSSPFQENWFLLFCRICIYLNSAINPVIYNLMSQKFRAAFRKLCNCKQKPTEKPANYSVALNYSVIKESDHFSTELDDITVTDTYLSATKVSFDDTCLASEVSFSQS

O=C(CCCN1CC=C(n2c(=O)[nH]c3ccccc32)CC1)c1ccc(F)cc1
not listed: [8] | [9]
inactive: all other assays above

CCCCCC[C@@H](O)C/C=C\CCCCCCCC(=O)OCC(O)CO (stereo partly specified)
not listed: [3] | [9]
inactive: all other assays above

Oc1cc2c(cc1O)[C@H]1c3ccc(O)c(O)c3OC[C@@]1(O)C2
inactive: [5] | [8] | [7]
active: [1] 27.6 µM

CCCCCCCCCCCCCCN(CCO)CCO
inactive: [1] | [8] | [7]
active: [4] 34.4 µM

COC(=O)c1nc(Cl)c(Cl)nc1N
active: [8] 23.9 µM
inactive: [1] | [5] | [6] | [7]

CN1C(C(=O)Nc2ccccn2)=C(O)c2sccc2S1(=O)=O
not listed: [1]
inactive: all other assays above

CCOC(=O)c1ccccc1C(=C1C=C(Br)C(=O)C(Br)=C1)c1cc(Br)c(O)c(Br)c1
inactive: [1] | [5] | [6] | [8] | [7]
active: [2] 18.2 µM

CC(C)=CCC/C(C)=C/CC/C(C)=C/C(=O)OCC(=O)[C@@]1(O)CC[C@H]2[C@@H]3CCC4=CC(=O)C=C[C@]4(C)[C@H]3[C@@H](O)C[C@@]21C
inactive: [9] | [8] | [7]

O=C1c2ccccc2C(=O)N1CCc1noc(-c2ccc(CN3CCCCCC3)s2)n1
inactive: [9] | [3] | [4] | [5] | [7]

C=C(C)[C@@H]1CCC2=CCC[C@@H](C)[C@]2(C)C1
inactive: [1] | [2] | [5] | [6] | [7]

c1ccc(C[n+]2cccc3ccccc32)cc1
inactive: [1] | [2] | [3] | [5]

CC(C)COCC(CN(Cc1ccccc1)c1ccccc1)N1CCCC1 (stereo unspecified)
active: [2] 29.8 µM
inactive: [1] | [7]

c1cc(N(CC2CO2)CC2CO2)ccc1Cc1ccc(N(CC2CO2)CC2CO2)cc1 (stereo unspecified)
inactive: [5] | [6] | [7]

C=CC(=O)OCC1CC2CC1C1CCC(COC(=O)C=C)C21 (stereo unspecified)
not listed: [2] | [8] | [9]
inactive: all other assays above

CCCCN(CCN(CCCC)C(=O)N1CCOCC1)C(=O)N1CCOCC1
inactive: [1] | [5] | [7]
active: [4] 29.8 µM

CC(CC1c2ccccc2CCc2ccccc21)CN(C)C (stereo unspecified)
inactive: [1] | [4] | [5] | [6] | [8]
active: [3] 23.7 µM

CCCCN1CCCC1C(=O)Nc1c(C)cc(C)cc1C (stereo unspecified)
not listed: [2] | [7] | [9]
inactive: all other assays above

COc1ccccc1NC(=O)c1cc2ccccc2cc1O
inactive: [1] | [8]
active: [2] 24.3 µM | [5] 49 µM

CC(C)(C)C(=O)C(=O)O
not listed: [6] | [9]
inactive: all other assays above

O=C=Nc1cccc(C(F)(F)F)c1
not listed: [4] | [6] | [9]
inactive: all other assays above

CCC1(CO)COCOC1
inactive: [1] | [4] | [5] | [6] | [7]

Nc1cccc2c1CN(C1CCC(=O)NC1=O)C2=O (stereo unspecified)
not listed: [9]
inactive: all other assays above

O=c1cc(-c2ccccc2)oc2ccc3ccccc3c12
active: [3] 21.7 µM | [4] 19.3 µM | [5] 13.8 µM
inactive: [1] | [2] | [7]

O=C1c2ccccc2C(=O)C1(O)O
inactive: [9] | [2] | [3] | [4] | [7]

OC(CCN1CCCC1)(c1ccccc1)C1CCCCC1 (stereo unspecified)
not listed: [2] | [9]
inactive: all other assays above

C[C@@H](O[C@H]1OCCN(Cc2n[nH]c(=O)[nH]2)[C@H]1c1ccc(F)cc1)c1cc(C(F)(F)F)cc(C(F)(F)F)c1
inactive: [1] | [5] | [6] | [8] | [7]

C=COCC(C)C
inactive: [1] | [3] | [4] | [5] | [6]

CC1(C)[C@H](C(=O)O)N2C(=O)C[C@H]2S1(=O)=O
not listed: [2] | [9]
inactive: all other assays above

O=[N+]([O-])c1ccc(O/N=C/c2cc(Br)c(O)c(Br)c2)c([N+](=O)[O-])c1
active: [1] 27.2 µM
inactive: [5] | [6]

N#[N+]c1ccc2c(S(=O)(=O)[O-])cccc2c1O
inactive: [4] | [5] | [6] | [8] | [7]
active: [1] 43.3 µM

CCOc1cccc(-n2cc(C(=O)N3CCN(c4cc(C(=O)O)c5ccccc5c4)CC3)nc2-c2ccc(C)cc2)c1
inactive: [1] | [5]

Cc1ccc(OC(=O)c2ccccc2O)cc1
not listed: [4] | [9]
inactive: all other assays above

Cc1cc(O)ccc1O
inactive: [5] | [8]

C[C@@]12CCC[C@H]1[C@@H]1CC[C@H]3C[C@@H](O)CC[C@]3(C)[C@H]1CC2
active: [3] 26.6 µM
not listed: [2] | [9]
inactive: all other assays above

C=CC(=O)[O-].C=CC(=O)[O-].[Zn+2]
inactive: [1] | [5] | [6]
active: [3] 67 µM

CC(C)(C)CC(=O)OCC(=O)[C@@]1(O)CC[C@H]2[C@@H]3CCC4=CC(=O)C=C[C@]4(C)[C@H]3[C@@H](O)C[C@@]21C
active: [2] 21.1 µM
inactive: [1] | [5] | [6] | [7]

Nc1nc2ccc([N+](=O)[O-])cc2s1
inactive: [5] | [8] | [7]
active: [1] 54.5 µM
